From PubChem BioAssay
This is one part of a sample in which hits are shown more often than they occur.
SF1 inhibitor – inhibitors of human SF-1, primary screen, cell-based, CHO-K1, Gal4-SF-1 LBD, luciferase luminescence | Steroidogenic factor 1 (Homo sapiens), Q13285 | CHO-K1 Gal4-SF-1 LBD luciferase reporter | inhibition, % at 10 µM | actives 0.55% (n = 65,000) | AID 525, 2006;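 active = inhibition above the mean inhibition of all tested compounds plus 3 SD, cut at about 48% in these data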;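 note: 0% = SF-1 transfected cells with DMSO and 100% = mock-transfected cells lacking SF-1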
The depositor's hits bear a star.

How did O=c1cccc2n1CC1CC2CN(C(c2cccc(F)c2)c2sc3ncnn3c2O)C1 (stereo unspecified) do in these assays?
SF1 inhibitor: 2

What do the screens show for `CC1(C)CN=C(Nc2nc3ccccc3s2)S1`?
SF1 inhibitor: -70

How did CCCCn1c(O)c(C(C)=Nc2cccc(C(=O)O)c2)c(=O)[nH]c1=O do in these assays?
SF1 inhibitor: -10

What do the screens show for `COc1cccc(C2=NOC(C(=O)N3CCC4(CC3)OCCO4)C2)c1` (stereo unspecified)?
SF1 inhibitor: -56

Results for Cc1c2cnn(CC(=O)N3CCC4(CC3)OCCO4)c(=O)c2c(C)n1Cc1ccccc1F ?
SF1 inhibitor: 1

How did COc1cc(CN2CCN(c3cc(C)ccc3C)CC2)ccc1O do in these assays?
SF1 inhibitor: 67*

What do the screens show for `C=C1N2CCC(CC2)C1(O)c1ccccc1C` (stereo unspecified)?
SF1 inhibitor: -1

How did O=C(Cn1c2c(c(-c3ccccc3Cl)cc1=O)CCC2)N1CCC2(CC1)OCCO2 do in these assays?
SF1 inhibitor: 15

What do the screens show for `C=CCN1C(=O)CSc2ccc(C(=O)N3CCC4(CC3)OCCO4)cc21`?
SF1 inhibitor: 12

Results for C[C@H]1CCC/C=C/C2C[C@H](O)CC2[C@H](O)/C=C/C(=O)O1 (stereo partly specified) ?
SF1 inhibitor: 80*

What do the screens show for `O=C(Cc1ccccc1)N1CCN(CC2CC=CCC2)CC1` (stereo unspecified)?
SF1 inhibitor: 12

Results for O=c1[nH]c(=O)n(C2CCCCC2)c(O)c1C=NCCCn1ccnc1 ?
SF1 inhibitor: -9

Results for CCn1c(=O)cc(OCC(=O)N2CCN(Cc3ccc4c(c3)OCO4)CC2)c2ccccc21 ?
SF1 inhibitor: 17

What do the screens show for `CCn1nc(-c2ccccc2)nc2c(=O)n(C)c(=O)nc1-2`?
SF1 inhibitor: 95*

How did COc1ccccc1-n1c(-c2ccoc2)nc2ccccc2c1=O do in these assays?
SF1 inhibitor: 4
